Data as given in PubChem BioAssay (NCATS).
Records with an inconclusive call do not appear. A number with no mark means an inactive call. Activity calls are given as the source filed them. The call rests on the fitted dose curve; in most records, active means well fitted inhibition curve with a large enough effect in the repeat runs; inconclusive means weak or mixed curves; inactive means flat fitted curve, though single readings scatter.

What follows are compounds tested against Cytochrome P450 2D6 (Homo sapiens) (UniProt P10635) (assay: Cytochrome P450 family 2 subfamily D member 6 (CYP2D6) small molecule antagonists: luciferase biochemical (cell-free) qHTS assay (AID 1645840; further: nearly all actives have a fitted effect of over 55% in size)). Conditions: P450-Glo CYP2D6 enzyme, luciferin luminescence, 1 h; series mostly up to 57.4 µM; activity change, negative = inhibition: at the top concentration.
Procedure: National Center for Advancing Translational Sciences [NCATS] Assay Overview: Cytochrome P450 (CYP) enzymes are membrane-bound hemeproteins that play a key role in metabolism of drugs and xenobiotics. Assaying the effect of chemicals on CYP isozymes is useful to minimize the adverse drug reactions and toxicities in drug development process. Chemical compounds were tested for their effect on CYP enzyme activities by using P450-Glo (TM) screening systems (Promega Corporation, Madison, WI). These systems provide a luminescent method containing proluciferin substrates and are converted to luciferin products by CYP isozymes. The luciferin products formed are detected with a luciferin detection reagent, and the amount of light produced is proportional to CYP activity. P450-Glo (TM) CYP2D6 screening system (Catalog. No. V9890) was used to detect the compounds that interfere in CYP2D6 activity.
Assay Protocol Summary: Two ul of enzyme-substrate mix was dispensed into medium binding white/solid 1536-well plates (Greiner Bio-One North America Inc., Monroe, NC) using a Flying Reagent Dispenser (FRD, Aurora Discovery, San Diego, CA). […] The assay plates were incubated at room temperature for 10 min. Then 2 ul of NADPH regeneration solution was added to each well of the assay plates using an FRD and incubated at room temperature for 1 h. The reaction was stopped by adding 4 ul of detection reagent using an FRD and after 20 min incubation at room temperature, the luminescence signal was measured using a ViewLux plate reader (Perkin Elmer, Shelton, CT). Data were expressed as relative luminescence units.
On the % scale 0 is the no-effect control and ±100 the full control effect; potency means the concentration at half of the fitted maximal effect.

Sequence of Cytochrome P450 2D6 (Homo sapiens) (P10635 whole entry, looked up): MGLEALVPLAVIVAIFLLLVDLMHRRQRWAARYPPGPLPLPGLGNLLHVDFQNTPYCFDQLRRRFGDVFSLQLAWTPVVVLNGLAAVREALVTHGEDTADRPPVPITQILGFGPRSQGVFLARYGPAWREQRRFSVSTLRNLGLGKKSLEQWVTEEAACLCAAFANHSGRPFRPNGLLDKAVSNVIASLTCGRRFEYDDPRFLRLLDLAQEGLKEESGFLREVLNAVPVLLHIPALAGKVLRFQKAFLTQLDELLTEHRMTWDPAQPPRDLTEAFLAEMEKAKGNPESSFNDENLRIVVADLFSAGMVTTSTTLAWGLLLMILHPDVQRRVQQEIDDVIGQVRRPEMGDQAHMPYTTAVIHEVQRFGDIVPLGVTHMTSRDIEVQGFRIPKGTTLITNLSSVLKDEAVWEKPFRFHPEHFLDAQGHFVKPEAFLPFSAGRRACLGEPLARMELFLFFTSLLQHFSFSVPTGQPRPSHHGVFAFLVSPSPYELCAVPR

Compound | Potency | activity change, negative = inhibition
N#Cc1c[nH]c2c(C(=O)N3CCN(CCc4ccc(F)cc4)CC3)cccc12 | 15.1 µM (active) | 
CN(CCCNC(=O)c1ccc2nc3c(c(Cl)c2c1)CCCC3)Cc1ccccc1 | 1.34 µM (active) | 
O=C(Nc1ncc(SCCN2CCCC2)s1)C1(c2ccc(S(=O)(=O)C3CC3)cc2)CC1C1CCCCC1 (stereo not given) | 21.3 µM (active) | 
CCN1CCN(Cc2ccc(-c3cc4c(NC(C)c5ccccc5)ncnc4[nH]3)cc2)CC1 (stereo not given) | 12 µM (active) | 
COc1ccc(C2(CNC(=O)[C@](C)(Cc3c[nH]c4ccccc34)NC(=O)Nc3ccc([N+](=O)[O-])cc3)CCCCC2)nc1 | 3.01 µM (active) | 
C=C1C(=O)O[C@@H]2[C@H]3O[C@]3(C)CC/C=C(\C)CC[C@@H]12 |  | -13.4%
C[C@H](NC(=O)C(C)(C)Oc1ccc(C(F)(F)F)cn1)[C@@H](Cc1ccc(Cl)cc1)c1cccc(C#N)c1 | 1.9 µM (active) | 
CC(C)c1cccc(O)c(=O)c1 |  | 3.75%
Cc1ccc(C(=O)N2CCN(c3ccc([N+](=O)[O-])cc3)CC2)cc1Cl |  | -24.9%
C=CC(=O)Nc1cc(Nc2nccc(-c3cn(C)c4ccccc34)n2)c(OC)cc1N(C)CCN(C)C | 23.9 µM (active) | 
CCOc1cc(CNC2CCCC2)cc(Cl)c1OCc1ccc(Cl)cc1 | 1.51 µM (active) | 
COc1cccc(CNC(=O)Nc2nc(-c3ccncc3)cs2)c1 | 0.601 µM (active) | 
Cc1ccc2c(Nc3ccc(Cl)cc3)nccc2c1Nc1ncccc1-c1ncnc2nc[nH]c12 | 12 µM (active) | 
COc1ccc(Nc2nnc(-c3ccc(C)c(S(=O)(=O)NCc4nc5ccccc5[nH]4)c3)c3ccccc23)cc1 | 4.25 µM (active) | 
CN(CC[C@@H](Oc1ccc(-c2ccccc2)cc1)c1ccc(F)cc1)CC(=O)O |  | -23.3%
CCOc1nc2cccc(C(=O)OC(C)OC(=O)OC3CCCCC3)c2n1Cc1ccc(-c2ccccc2-c2nn[nH]n2)cc1 (stereo not given) | 13.5 µM (active) | 
CC(C)(C)c1ccc(CNC(=S)NCc2ccc(NS(C)(=O)=O)c(F)c2)cc1 | 3.38 µM (active) | 
COc1cc2nc(-c3cc(F)ccc3O)nc(N[C@@H]3CNC[C@H]3C(C)(C)O)c2cc1OC | 19 µM (active) | 
C[C@@H](CN1CCC(n2c(=O)[nH]c3cc(Cl)ccc32)CC1)NC(=O)c1ccc2ccccc2c1 | 10.7 µM (active) | 
CCCCOc1ccc(-c2cncc(C(=O)NCc3cccnc3N3CCOCC3)c2)cc1Cl | 12 µM (active) | 

Compound | Potency | activity change, negative = inhibition
Cn1cc(-c2cnc3ccc4ccc(CS(=O)(=O)NCc5ccccn5)cc4c(=O)c3c2)cn1 | 12 µM (active) | 
CCCCc1nc(C)c(CC(=S)N(C)C)c(=O)n1Cc1ccc(-c2ccccc2-c2nn[nH]n2)cc1 |  | 5.8%
CCOC(=O)c1cccc(CNc2ccc(N(C)C(=O)Nc3ccccc3)cc2)c1 | 5.35 µM (active) | 
COc1ccc(Cl)cc1[C@@]1(F)C(=O)Nc2cc(C(F)(F)F)ccc21 | 23.9 µM (active) | 
Nc1nc(NCC2CCC(CNS(=O)(=O)c3cccc4ccccc34)CC2)nc2ccccc12 (stereo not given) | 3.38 µM (active) | 
CCC[C@@H](NC(=O)N1C(=O)C(CC)(CC)[C@@H]1Oc1ccc(C(=O)N2CCN(C)CC2)cc1)c1ccc2c(c1)OCO2 | 16.9 µM (active) | 
OC(CNCCc1c[nH]c2ccccc12)Cn1c2ccccc2c2ccccc21 (stereo not given) | 0.268 µM (active) | 
COc1cccc(NC[C@@H](O)Cn2c3ccc(Br)cc3c3cc(Br)ccc32)c1 | 8.49 µM (active) | 
Cc1cc(C)c(NC(=O)N(Cc2ccc3c(c2)Cc2ccccc2-3)C2CCCCCC2)c(C)c1 |  | -25.5%
Fc1ccccc1CNCc1ccc(-c2ccnc3[nH]ccc23)cc1 | 0.477 µM (active) | 
COc1ccc2c(c1)C[C@H](C(=O)Nc1ccc(-c3cn[nH]c3)cc1OCCN(C)C)CO2 | 9.52 µM (active) | 
FC(F)(F)c1ccc(CNc2ccc(Cc3c[nH]c4ncccc34)cn2)cc1 | 0.19 µM (active) | 
O=[N+]([O-])c1ccc(-[n+]2nc(-c3ccccc3)nn2-c2ccc(I)cc2)cc1 | 5.35 µM (active) | 
Cn1c(NC[C@@H](N)Cc2ccccc2)nc(-c2ccncc2)c(-c2ccc3ccccc3c2)c1=O | 19 µM (active) | 
Cc1ccc(-c2nnc(Nc3ccc(Br)cc3)c3ccccc23)cc1S(=O)(=O)NCc1nc2ccccc2[nH]1 | 3.38 µM (active) | 
CC(C)c1ccc(NC(=O)C(c2ccccc2)N(C)C(=O)Cc2c[nH]c3ccccc23)cc1 (stereo not given) | 10.7 µM (active) | 
CNc1cc(OC)c(C(=O)N[C@@H]2CCN(Cc3ccccc3)[C@@H]2C)cc1Cl | 0.107 µM (active) | 
CCN(CC)c1ccc(C(=C2C=CC(=[N+](CC)CC)C=C2)c2cc(S(=O)(=O)O)ccc2S(=O)(=O)[O-])cc1 | 15.5 µM (active) | 
CC(C)N(CCCNC(=O)Nc1ccc(C(C)(C)C)cc1)C[C@H]1O[C@@H](n2cc(Br)c3c(N)ncnc32)[C@H](O)[C@@H]1O | 15.1 µM (active) | 
CC(=O)N1CCN([C@H]2CCN(C(=O)N(C)[C@H](C)c3cc(C(F)(F)F)cc(C(F)(F)F)c3)[C@@H](c3ccc(F)cc3C)C2)CC1 | 26.8 µM (active) | 
